Results published in PubChem BioAssay (Tox21).
Results filed as inconclusive are left out. The source made the active and inactive calls. Calls come from the whole dose curve.

Assay: qHTS assay for small molecule agonists of the antioxidant response element (ARE) signaling pathway - cell viability counter screen (AID 743203); note: nearly all actives have a fitted effect of over 55% in size
Conditions: ARE-bla HepG2 viability, CellTiter-Glo luminescence, 16 h; series mostly up to 73.3 µM; viability change, negative = cytotoxic: at the top concentration
Description: National Center for Advancing Translational Sciences [NCATS]
NIH Chemical Genomics Center [NCGC]
U.S. Environmental Protection Agency [EPA]
National Institutes of Environmental Health Sciences [NIEHS]
National Toxicology Program [NTP]
U.S. Food and Drug Administration [FDA]
Oxidative stress has been implicated in the pathogenesis of a variety of diseases ranging from cancer to neurodegeneration. The antioxidant response element (ARE) signaling pathway plays an important role in the amelioration of oxidative stress. The CellSensor ARE-bla HepG2 cell line (Invitrogen) can be used for analyzing the Nrf2/antioxidant response signaling pathway. Nrf2 (NF-E2-related factor 2) and Nrf1 are transcription factors that bind to AREs and activate these genes. The CellSensor ARE-bla Hep G2 cell line contains a beta-lactamase reporter gene under control of the Antioxidant Response Element (ARE) stably integrated into HepG2 cells. The activation of the report gene under culture conditions can be detected by fluorescence intensity. This cell line has been used to screen the Tox21 10K compound library to identify agonists that induce oxidative stress. The cytotoxicity of the Tox21 compound library against the ARE-bla cell line was tested in parallel by measuring the cell viability using CellTiter-Glo assay (Promega, Madison, WI) in the same wells.
Tox21 Assay Protocol Summary:
ARE-bla HepG2 cells were dispensed at 2,000 cells/5 ul/well in 1536-well white wall/solid bottom plates using a Multidrop Combi (ThermoFisher Scientific, Waltham, MA) dispenser. After the assay plates were incubated at 37C/5% CO2 for 5 hrs, 23 nL of compounds dissolved in DMSO, positive controls or DMSO only was transferred to the assay plate by a pintool work station (Kalypsys, San Diego, CA). The plates were incubated at 37C/5% CO2 for 16 hrs, followed by addition of 4 ul/well of CellTiter-Glo reagent into the assay plates using a Flying Reagent Dispenser (Aurora Discovery, San Diego, CA). After 30 min incubation at room temperature, the luminescence intensity in the assay plates was measured using a ViewLux (PerkinElmer, Shelton, CT) plate reader.
% is set by controls: 0 for no effect and ±100 for the full control effect.

| Compound | viability change, negative = cytotoxic |
| --- | --- |
| CC(COc1ccccc1)NC(C)C(O)c1ccc(O)cc1 (stereo not given) | 12.4% (inactive) |
| CS(C)=O | -0.607% (inactive) |
| C1CCN(CN2CCCCC2)CC1 | 17.6% (inactive) |
| C=CC(=O)OCCCCCCCCCC | 11.7% (inactive) |
| CC(=O)OCC(=O)[C@@]1(O)CC[C@H]2[C@@H]3CCC4=CC(=O)C=C[C@]4(C)[C@@]3(F)[C@@H](O)C[C@@]21C | 2.79% (inactive) |
| O=Cc1ccc([N+](=O)[O-])cc1 | 4.99% [at 94.8 µM] (inactive) |
| C[Si](C)(C)O[Si](C)(C)O[Si](C)(C)C | 9.9% (inactive) |
| O=C(O)c1cccnc1Nc1cccc(C(F)(F)F)c1 | 0.342% (inactive) |
| O=C(Nc1ccc2c(c1)Cc1ccccc1-2)C(F)(F)F | -6.11% (inactive) |
| COC=O | -4.87% [at 8.36 µM] (inactive) |
| Cc1nc(C)c(C)nc1C | -8.87% (inactive) |
| CC1=CC(=C(c2ccc(N)cc2)c2ccc(N)cc2)C=CC1=N | -12.3% [at 8.36 µM] (inactive) |
| COc1ccc(C(=O)c2ccc(C)cc2)c(O)c1 | -6.51% [at 94.8 µM] (inactive) |
| N#CCCCC(C#N)CCC#N (stereo not given) | -9.94% (inactive) |
| CCCCCO | 2.75% (inactive) |
| O=C1C=CCCC1 | -5.63% [at 94.8 µM] (inactive) |
| S=c1[nH][nH]c(=S)s1 | 3.86% (inactive) |
| N#Cc1ccc(CC(=O)c2cccc(C(F)(F)F)c2)cc1 | -1.53% (inactive) |
| O=C(O)c1ccccc1[N+](=O)[O-] | -2.71% (inactive) |
| CC(C)(C)c1cc(C=O)cc(C(C)(C)C)c1O | -1.92% (inactive) |

| Compound | viability change, negative = cytotoxic |
| --- | --- |
| CCc1c(C)[nH]c2c1C(=O)C(CN1CCOCC1)CC2 (stereo not given) | 10.7% (inactive) |
| COC(=O)C(C)(C)C | 5.85% [at 94.8 µM] (inactive) |
| CC(O)CN (stereo not given) | 9.89% (inactive) |
| CC(=O)Nc1cccc(N)c1 | -0.387% [at 94.8 µM] (inactive) |
| COC(=O)c1cc(Cl)ccc1[N+](=O)[O-] | 15.1% (inactive) |
| COc1ccc(/C=C/c2cc(OC)cc(=O)o2)cc1 | 6.29% (inactive) |
| CC1=C(C)C(=O)C(C(CCCCCC(=O)O)c2ccccc2)=C(C)C1=O (stereo not given) | -2.64% (inactive) |
| SCCOCCOCCS | 3.6% (inactive) |
| COc1cc(C)c(Cc2cnc(N)nc2N)cc1OC | 10.9% (inactive) |
| O=C(O)c1cc(C(=O)O)c(C(=O)O)cc1C(=O)O | -25.6% (inactive) |
| Cc1c(Nc2ncccc2C(=O)O)cccc1C(F)(F)F | 0.127% (inactive) |
| O=c1[nH]nc(-c2ccc([N+](=O)[O-])o2)o1 | -5.83% (inactive) |
| NC(=O)c1ccccc1C(N)=O | 3.65% [at 94.8 µM] (inactive) |
| Cc1cc(C)c(C)c(O)c1 | 8.79% (inactive) |
| CCCC1CCOC(C)S1 (stereo not given) | 5.28% (inactive) |
| CCCOC(C)=O | 1.24% (inactive) |
| C=CC(O)CCCCC (stereo not given) | -18.2% (inactive) |
| Cc1nc2sccn2c(=O)c1CCN1CCC(=C(c2ccc(F)cc2)c2ccc(F)cc2)CC1 | -3.34% (inactive) |
| CCOc1ccccc1O | -0.359% (inactive) |
| C=Cc1ccc(C=C)cc1 | -0.112% [at 94.8 µM] (inactive) |
